Laboratory results: PubChem BioAssay
Calls of active or inactive are those of the source.

Key:
[1] = small molecules captured by biotinylated probe aFSTL3 – biochemical, small-molecule microarray, fluorescence 635/667, stem cell growth factor project, primary screen (AID 1064); details: higher = more signal;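 further: measures binding of the biotinylated anti-FSTL3 antibody to printed compounds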
[2] = binders from COS7 lysate, DM2A8 probe, primary screen, torsin A project, cell lysate, small-molecule microarray, fluorescence 635/667 (AID 1065); details: higher = more signal, COS7 lysate expressing mutant human TOR1A
[3] = small molecules captured by biotinylated probe aFGF2 – biochemical, small-molecule microarray, fluorescence 635/667, stem cell growth factor project, primary screen (AID 1067); details: higher = more signal;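 further: measures binding of biotinylated aFGF2 protein to printed compounds on slides; z-score merges feature fluorescence and signal-to-noise across triplicate slides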
[4] = small molecules captured by biotinylated probe aFGF10 – biochemical, small-molecule microarray, fluorescence 635/667, stem cell growth factor project, primary screen (AID 1071); details: higher = more signal;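 further: score merges 667 nm spot intensity and signal to noise from triplicate slides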
[5] = target: Neurogenic locus notch homolog protein 2 (Homo sapiens) (UniProt Q04721); test: small molecules binding Notch2 protein – biochemical, small-molecule microarray, 635 nm fluorescence, stem cell growth factors, primary screen (AID 1073); details: higher = more signal
Chain of Neurogenic locus notch homolog protein 2 (Homo sapiens) (Q04721 whole entry, looked up, canonical isoform): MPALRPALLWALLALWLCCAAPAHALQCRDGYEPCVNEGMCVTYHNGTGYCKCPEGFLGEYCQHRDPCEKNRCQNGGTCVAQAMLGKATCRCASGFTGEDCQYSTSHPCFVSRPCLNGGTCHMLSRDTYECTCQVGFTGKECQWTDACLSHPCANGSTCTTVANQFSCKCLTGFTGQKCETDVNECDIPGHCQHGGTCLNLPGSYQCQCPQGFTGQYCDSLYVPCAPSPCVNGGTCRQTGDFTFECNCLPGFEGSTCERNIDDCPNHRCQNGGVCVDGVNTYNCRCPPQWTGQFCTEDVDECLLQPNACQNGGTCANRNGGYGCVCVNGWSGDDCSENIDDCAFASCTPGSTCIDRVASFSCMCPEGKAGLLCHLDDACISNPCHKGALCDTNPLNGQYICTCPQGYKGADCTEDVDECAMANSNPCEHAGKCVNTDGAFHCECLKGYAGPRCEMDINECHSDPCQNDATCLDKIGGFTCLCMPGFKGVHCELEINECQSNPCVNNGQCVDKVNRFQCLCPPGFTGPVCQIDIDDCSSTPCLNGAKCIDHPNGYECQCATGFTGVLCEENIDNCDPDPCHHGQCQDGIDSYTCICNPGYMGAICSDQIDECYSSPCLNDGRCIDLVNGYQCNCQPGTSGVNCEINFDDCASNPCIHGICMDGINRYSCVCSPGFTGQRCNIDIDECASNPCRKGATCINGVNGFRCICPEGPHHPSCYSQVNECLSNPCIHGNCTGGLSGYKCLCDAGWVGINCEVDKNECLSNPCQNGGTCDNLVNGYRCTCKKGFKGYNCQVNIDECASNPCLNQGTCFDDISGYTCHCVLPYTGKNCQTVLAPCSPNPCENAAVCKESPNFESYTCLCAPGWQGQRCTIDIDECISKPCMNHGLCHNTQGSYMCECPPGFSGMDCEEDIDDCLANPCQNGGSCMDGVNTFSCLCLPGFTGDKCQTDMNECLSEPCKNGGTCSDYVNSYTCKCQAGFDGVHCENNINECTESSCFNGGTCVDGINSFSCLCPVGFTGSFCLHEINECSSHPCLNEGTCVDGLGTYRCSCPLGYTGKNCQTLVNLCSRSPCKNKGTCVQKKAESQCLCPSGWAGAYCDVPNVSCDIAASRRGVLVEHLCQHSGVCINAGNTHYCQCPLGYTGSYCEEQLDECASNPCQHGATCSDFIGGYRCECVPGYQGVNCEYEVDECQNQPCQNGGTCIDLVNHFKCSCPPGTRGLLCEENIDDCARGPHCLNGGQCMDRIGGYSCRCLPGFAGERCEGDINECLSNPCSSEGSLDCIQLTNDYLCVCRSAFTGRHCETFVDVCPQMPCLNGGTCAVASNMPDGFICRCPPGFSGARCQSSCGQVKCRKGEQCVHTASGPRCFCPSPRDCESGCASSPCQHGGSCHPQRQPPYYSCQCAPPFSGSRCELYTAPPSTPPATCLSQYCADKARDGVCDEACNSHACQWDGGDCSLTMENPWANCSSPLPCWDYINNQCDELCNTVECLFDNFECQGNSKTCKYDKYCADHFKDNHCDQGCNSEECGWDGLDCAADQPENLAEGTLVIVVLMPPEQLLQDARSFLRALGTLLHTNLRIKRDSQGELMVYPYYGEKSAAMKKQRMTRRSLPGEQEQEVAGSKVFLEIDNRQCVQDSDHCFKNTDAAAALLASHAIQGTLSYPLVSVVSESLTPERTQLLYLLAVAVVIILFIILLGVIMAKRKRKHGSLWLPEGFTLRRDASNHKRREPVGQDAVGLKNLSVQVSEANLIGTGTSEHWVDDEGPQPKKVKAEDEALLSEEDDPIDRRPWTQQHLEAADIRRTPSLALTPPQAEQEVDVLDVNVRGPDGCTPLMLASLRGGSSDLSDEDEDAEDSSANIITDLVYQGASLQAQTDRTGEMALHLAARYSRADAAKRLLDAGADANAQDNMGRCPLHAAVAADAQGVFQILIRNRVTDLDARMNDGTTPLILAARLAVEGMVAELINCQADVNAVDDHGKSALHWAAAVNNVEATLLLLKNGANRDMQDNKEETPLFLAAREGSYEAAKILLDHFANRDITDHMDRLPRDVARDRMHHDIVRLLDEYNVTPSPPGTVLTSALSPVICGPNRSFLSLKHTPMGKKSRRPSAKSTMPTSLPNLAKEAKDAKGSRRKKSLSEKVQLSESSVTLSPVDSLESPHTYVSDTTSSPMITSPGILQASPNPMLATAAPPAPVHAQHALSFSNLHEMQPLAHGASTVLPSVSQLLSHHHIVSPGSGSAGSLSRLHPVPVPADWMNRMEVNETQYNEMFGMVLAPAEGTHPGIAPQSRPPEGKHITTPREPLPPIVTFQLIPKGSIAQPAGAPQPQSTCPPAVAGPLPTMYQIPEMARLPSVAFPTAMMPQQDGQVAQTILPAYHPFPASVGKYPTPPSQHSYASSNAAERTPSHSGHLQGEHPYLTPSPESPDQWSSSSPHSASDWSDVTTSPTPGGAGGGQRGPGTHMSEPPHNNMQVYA

[6] = target: Pro-neuregulin-1, membrane-bound isoform (Homo sapiens) (UniProt Q02297); test: small molecules binding neuregulin-1 protein – biochemical, small-molecule microarray, fluorescence 635/667, psychiatric disease protein project, primary screen (AID 1075); details: NRG1 binding, 635 nm fluorescence, higher = more signal;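 further: score combines 667 nm spot fluorescence with signal to noise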
Chain of Pro-neuregulin-1, membrane-bound isoform (Homo sapiens) (Q02297 whole entry, looked up, the tested form may be a part, canonical isoform): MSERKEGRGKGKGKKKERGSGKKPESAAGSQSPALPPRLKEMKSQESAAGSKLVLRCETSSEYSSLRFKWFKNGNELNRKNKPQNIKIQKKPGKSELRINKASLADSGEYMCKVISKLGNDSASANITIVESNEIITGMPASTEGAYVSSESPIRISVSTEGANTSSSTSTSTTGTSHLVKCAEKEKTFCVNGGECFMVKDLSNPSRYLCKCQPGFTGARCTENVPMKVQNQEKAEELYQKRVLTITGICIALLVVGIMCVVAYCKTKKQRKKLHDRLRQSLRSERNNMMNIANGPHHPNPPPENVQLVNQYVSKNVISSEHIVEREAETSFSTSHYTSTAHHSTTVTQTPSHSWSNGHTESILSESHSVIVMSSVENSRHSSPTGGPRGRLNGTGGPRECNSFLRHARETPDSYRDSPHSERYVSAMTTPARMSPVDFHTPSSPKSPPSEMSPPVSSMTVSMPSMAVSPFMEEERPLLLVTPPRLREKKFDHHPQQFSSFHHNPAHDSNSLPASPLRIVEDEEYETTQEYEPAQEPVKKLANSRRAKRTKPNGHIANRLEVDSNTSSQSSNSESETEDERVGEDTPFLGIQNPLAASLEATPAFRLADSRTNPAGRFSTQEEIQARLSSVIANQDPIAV

[7] = system: Neuregulin-1 EGF-like domain; test: small molecules binding NRG1 EGF domain – biochemical, small-molecule microarray, 635 nm fluorescence, primary screen (AID 1081); details: higher = more signal;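 further: binding of the protein to compounds printed on small-molecule microarray slides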
[8] = FRG1 expression reporter modulators in myotubes – cell-based, C2C12 myotubes, firefly/Renilla luciferase, luminescence, FRG1 inhibition for FSHD, primary screen (AID 1084); details: FRG1 promoter luciferase, higher = more signal, called active from +8 up or from −8 down
[9] = small molecules captured by biotinylated probe aFST – biochemical, small-molecule microarray, fluorescence 635/667, stem cell growth factor project, primary screen (AID 1086); details: higher = more signal;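 further: score merges 667 nm fluorescence with signal-to-noise of each printed compound spot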
[10] = binders of probe aHhip on microarray, primary screen, stem cell growth factor project, biochemical, small-molecule microarray, fluorescence 635/667 (AID 1087); details: higher = more signal;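 further: score merges spot fluorescence at 667nm with spot signal to noise ratio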
[11] = system: PRMT1 (protein arginine N-methyltransferase 1); test: small molecules binding arginine methyltransferase PRMT1 – biochemical, small-molecule microarray, 635 nm fluorescence, primary screen (AID 1088); details: higher = more signal;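 further: binding of Prmt1 protein to compounds spotted on small-molecule microarray slides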
[12] = growth effects on S. cerevisiae YJM789 – YJM789 clinical isolate, OD600, 24 h, basal, primary screen (AID 1089); details: higher = more signal, called active from +8 up or from −8 down;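 further: growth of clinical yeast isolate S. cerevisiae YJM 789 seeded 1000 cells per well; test concentration not given here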
[13] = S. pombe growth modifiers, basal conditions – strain 972, OD600, 24 h, no modulator, primary screen (AID 1090);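 further: basal condition with compound alone and no growth modifier present; test concentration not given here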; details: S. pombe 972 growth, higher = more signal, called active from +8 up or from −8 down
[14] = budding yeast growth modifiers under rapamycin – strain BY4716, OD600, 96 h, primary screen (AID 1091); further: test concentration not given here; details: S. cerevisiae BY4716 + rapamycin, higher = more signal, called active from +8 up or from −8 down
[15] = target: Torsin-1A-interacting protein 2 (Homo sapiens) (UniProt Q8NFQ8); test: small molecules binding lysate-expressed LULL1 – cell lysate, human LULL1 lysate, 635/667 nm fluorescence, primary screen (AID 1092); details: small-molecule microarray, hLULL1 lysate binding, 635 nm fluorescence; higher = more signal;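 further: probe is lysate of COS7 cells overexpressing human LULL1; score merges per-feature 667 nm fluorescence with signal-to-noise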
Chain of Torsin-1A-interacting protein 2 (Homo sapiens) (Q8NFQ8 whole entry, looked up): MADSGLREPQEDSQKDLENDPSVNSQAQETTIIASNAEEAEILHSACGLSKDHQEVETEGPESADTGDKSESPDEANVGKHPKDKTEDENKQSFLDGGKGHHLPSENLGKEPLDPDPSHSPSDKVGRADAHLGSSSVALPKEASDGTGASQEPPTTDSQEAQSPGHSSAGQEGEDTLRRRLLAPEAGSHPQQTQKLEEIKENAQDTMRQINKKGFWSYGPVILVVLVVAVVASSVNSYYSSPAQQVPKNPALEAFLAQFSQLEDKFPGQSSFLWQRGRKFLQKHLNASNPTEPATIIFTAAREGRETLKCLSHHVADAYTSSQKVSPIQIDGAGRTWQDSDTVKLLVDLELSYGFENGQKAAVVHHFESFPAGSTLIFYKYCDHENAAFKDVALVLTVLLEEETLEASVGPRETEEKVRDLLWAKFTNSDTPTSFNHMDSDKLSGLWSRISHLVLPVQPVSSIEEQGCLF

[16] = optical density change of DRC41 E. coli – strain DRC41, OD650, 24 h, E. coli filamentation project, primary screen (AID 1093);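 further: MC1000 strain lacking acrAB efflux and sulA so SOS filamentation is blocked; test concentration not given here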; details: E. coli DRC41 growth, higher = more signal, called active from +8 up or from −8 down
[17] = probe aLefty2 binding to arrayed compounds – biochemical, biotinylated probe, 635/667 nm fluorescence, primary screen (AID 1094); details: small-molecule microarray, higher = more signal;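 further: score merges spot fluorescence near 667 nm with spot signal-to-noise ratio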
[18] = system: Noggin (protein binding on small-molecule microarray); test: small molecules binding Noggin protein – biochemical, 635/667 nm fluorescence, primary screen (AID 1095); details: 635 nm fluorescence, higher = more signal;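 further: score merges 667 nm feature fluorescence with signal to noise over triplicate slides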
[19] = target: Neurogenic locus notch homolog protein 3 (Homo sapiens) (UniProt Q9UM47); test: small molecules binding NOTCH3 protein – biochemical, 635/667 nm fluorescence, primary screen (AID 1096); details: small-molecule microarray, 635 nm fluorescence, higher = more signal
[20] = probe aEGFR binding to arrayed compounds – biochemical, biotinylated probe, 635/667 nm fluorescence, primary screen (AID 1097); details: small-molecule microarray, higher = more signal;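 further: probe is a biotinylated anti-EGFR antibody binding compounds printed on slides; score combines fluorescence near 667 nm and signal to noise of each spot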

Structure (SMILES) | composite z-score [1] | composite z-score [2] | composite z-score [3] | composite z-score [4] | composite z-score [5] | composite z-score [6] | composite z-score [7] | z-score [8] | composite z-score [9] | composite z-score [10] | composite z-score [11] | z-score [12] | z-score [13] | z-score [14] | composite z-score [15] | z-score [16] | composite z-score [17] | composite z-score [18] | composite z-score [19] | composite z-score [20]
CN(C)C(=O)[C@@]1(Cc2ccccc2)N=C(c2ccc(OCCCO)cc2)O[C@H]1c1ccccc1N=[N+]=[N-] | 0.0567 | -0.204 | 0.061 | 0.64 | 1.55 | 1.56 | 1.12 | -1.66 (inactive) | 1.69 | -0.353 | 1.53 | -2.59 (inactive) | -1.89 (inactive) | 4.73 (inactive) | 3.3 | 0.875 (inactive) | 0.306 | 0.835 | 1.11 | 0.0595
COc1ccc([Si](C)(C)[C@H]2[C@H](CCO)O[C@@]3(C(=O)N(Cc4ccc(N5C(=O)COc6ccccc65)cc4)c4ccccc43)[C@@H]2C)cc1 | 0.0421 | -0.271 | -0.14 | -0.164 | -0.24 | 0.774 | 0.474 | -3.99 (inactive) | -0.148 | 0.0129 | 1.06 | 0.223 (inactive) | -0.379 (inactive) | 25.3 (active) | 1.31 | -0.132 (inactive) | -0.0796 | -0.6 | -0.0154 | -0.222
CC(=O)n1cc(C(O)C2C=CC3C(=O)N(C)C(=O)C3N2Nc2ccccc2)c2ccccc21 (stereo not given) | 0.508 | 0.287 | 0.0672 | 0.974 | 1.58 | 1.78 | 1.27 | 0.376 (inactive) | 0.951 | -0.0196 | 1.05 | -0.0186 (inactive) | 1.4 (inactive) | 1.05 (inactive) | 3.18 | -0.77 (inactive) | 0.347 | 0.606 | 1.12 | -0.0644
COc1cc2c(cc1OC)CN(C(=O)[C@H]1[C@@H]3C(=O)O[C@@H](c4ccccc4)[C@@H](c4ccccc4)N3[C@@H](c3ccc(O)cc3)[C@]13C(=O)Nc1ccc(C#CC4=CCCCC4)cc13)CC2 | -0.0904 | 1.36 | 0.088 | 1.24 | 1.24 | 1.33 | 1.21 | -0.139 (inactive) | 0.827 | 0.421 | 1.51 | 0.203 (inactive) | -2.16 (inactive) | 0.563 (inactive) | 2.83 | 1.64 (inactive) | 0.0857 | 1.12 | 0.913 | 0.143
CN1C(=O)C2C=CC(C(O)C3CC=CCC3)N(NC(=O)OC(C)(C)C)C2C1=O (stereo not given) | -0.138 | 0.23 | 0.218 | 0.752 | 1.29 | 1.64 | 1.21 | 2.23 (inactive) | 0.879 | -0.0296 | 1.14 | 0.0125 (inactive) | 0.826 (inactive) | 0.259 (inactive) | 3.54 | -1.16 (inactive) | -0.0379 | 0.532 | 0.95 | -0.0197
[N-]=[N+]=NCc1ccccc1[C@H]1OC(c2ccc(OCCCO)cc2)=N[C@@]1(Cc1ccccc1)C(=O)NCc1ccccc1 | -0.0101 | 0.742 | -0.0184 | 1.27 | 1.24 | 2.05 | 0.921 | -1.5 (inactive) | 0.513 | -0.331 | 1.48 | -1.9 (inactive) | -0.0354 (inactive) | 6.58 (inactive) | 2.86 | 0.84 (inactive) | 0.151 | 0.177 | 1.12 | 0.411
CC(=O)N1Cc2ccccc2C[C@@]2(COC(c3ccc(OCCCO)cc3)=N2)C1=O | 1.54 | 0.842 | 0.235 | 0.51 | 1.18 | 1.4 | 1.07 | -0.41 (inactive) | 1.83 | -0.21 | 1.55 | -3.98 (inactive) | -0.737 (inactive) | -0.965 (inactive) | 2.25 | 1.81 (inactive) | 0.518 | 0.515 | 1.03 | 0.119
O=C1NC(=O)C2C1C=CC(C(O)c1ccccc1)N2Nc1ccc(Cl)cc1Cl (stereo not given) | -0.324 | 0.299 | 0.162 | 0.803 | 1.54 | 1.37 | 1.15 | -1.44 (inactive) | 1.32 | -0.156 | 1.56 | -25.6 (active) | -4.35 (inactive) | -1.48 (inactive) | 3.74 | -1.8 (inactive) | 0.0847 | 0.385 | 1.12 | 0.063
COc1ccc(C(O)C2C=CC3C(=O)N(C)C(=O)C3N2N2CCCCC2)c2ccccc12 (stereo not given) | -0.226 | 0.0595 | 0.192 | 0.988 | 1.65 | 1.27 | 1.07 | -0.292 (inactive) | 0.858 | 0.176 | 1.42 | -0.079 (inactive) | 1.16 (inactive) | 0.631 (inactive) | 3.01 | -1.22 (inactive) | 0.168 | 0.303 | 1.11 | 0.095
COCCOC(=O)N1C(=O)[C@@]2(c3cc(C#CCCO)ccc31)[C@H](C(=O)Nc1nc3ccccc3s1)[C@H]1C(=O)O[C@H](c3ccccc3)[C@H](c3ccccc3)N1[C@@H]2c1ccc(OCCO)cc1 | -0.221 | 0.787 | -0.0824 | 0.871 | 1.19 | 0.991 | 1.07 | 1.2 (inactive) | 0.464 | 0.0176 | 1.54 | 1.58 (inactive) | 1.09 (inactive) | 2.02 (inactive) | 1.89 | 0.176 (inactive) | 0.0444 | 0.874 | 1.1 | 0.0848
